The target of test [1] is Ubiquitin carboxyl-terminal hydrolase 1 (Homo sapiens) (UniProt O94782). Description: Inhibitors of USP1/UAF1: Pilot qHTS (AID 504865; active means well fitted curve in the direction sought with a large enough effect; an effect the other way counts as inactive or inconclusive; further: nearly all actives have a fitted effect of over 35% in size; further: potency means the concentration at half of the fitted maximal effect). The procedure, abridged:
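Deubiquitinase activity followed as kinetic rhodamine fluorescence release from 150 nM Ub-Rho. 1 nM USP1/UAF1 with compound, after 15 min room-temperature preincubation, in HEPES pH 7.8 buffer containing TCEP, EDTA, BSA and Tween-20.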

In test [2] the target is Bile acid receptor (Homo sapiens) (UniProt Q96RI1). Description: qHTS assay for small molecule antagonists of farnesoid X receptor signaling (AID 588526). Further: on the % scale 0 is the no-effect control and ±100 the full control effect. Put shortly: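 Antagonist mode: titrated compounds tested against chenodeoxycholic acid stimulation (normalized to 50 uM CDCA and DMSO) in GeneBLAzer HEK293T cells for 16 h. Beta-lactamase read by CCF4 fluorescence; IC50 from Hill fits.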
Sequence of Bile acid receptor (Homo sapiens) (Q96RI1 whole entry, looked up): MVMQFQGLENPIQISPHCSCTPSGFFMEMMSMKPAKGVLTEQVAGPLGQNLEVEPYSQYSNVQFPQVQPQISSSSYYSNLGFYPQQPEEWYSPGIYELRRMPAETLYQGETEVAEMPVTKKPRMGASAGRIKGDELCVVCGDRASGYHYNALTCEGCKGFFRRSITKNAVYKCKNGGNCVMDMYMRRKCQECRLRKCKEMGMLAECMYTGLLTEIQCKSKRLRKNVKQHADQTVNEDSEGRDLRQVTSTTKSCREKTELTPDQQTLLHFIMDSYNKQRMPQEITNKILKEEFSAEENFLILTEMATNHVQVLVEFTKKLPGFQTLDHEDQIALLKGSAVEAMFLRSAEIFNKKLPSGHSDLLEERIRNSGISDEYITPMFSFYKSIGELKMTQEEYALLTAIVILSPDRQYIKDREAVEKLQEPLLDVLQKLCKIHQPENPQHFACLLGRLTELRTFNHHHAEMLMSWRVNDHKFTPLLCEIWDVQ

The target in test [3] is Glucocorticoid receptor (Homo sapiens) (UniProt P04150). Description: qHTS assay for small molecule agonists of glucocorticoid receptor signaling (AID 588532; active means well fitted curve in the direction sought with a large enough effect in the signal ratio, with a control signal flat; the % refers to the signal ratio;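 further: 100% = dexamethasone at 0.1 µM and 0% = DMSO only wells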). The conditions noted are these: HeLa MMTV-bla, beta-lactamase ratio, agonist, 18 h; stronger effect = higher value; percent of dexamethasone control, DMSO zero. The procedure, abridged: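 Cells were plated and rested 3-5 h at 37 C, compounds were added in titration and incubated 18 h, then CCF4 substrate was loaded for 2 h at RT before reading blue/green fluorescence. EC50 came from Hill-equation fitting.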
Sequence of Glucocorticoid receptor (Homo sapiens) (P04150 whole entry, looked up): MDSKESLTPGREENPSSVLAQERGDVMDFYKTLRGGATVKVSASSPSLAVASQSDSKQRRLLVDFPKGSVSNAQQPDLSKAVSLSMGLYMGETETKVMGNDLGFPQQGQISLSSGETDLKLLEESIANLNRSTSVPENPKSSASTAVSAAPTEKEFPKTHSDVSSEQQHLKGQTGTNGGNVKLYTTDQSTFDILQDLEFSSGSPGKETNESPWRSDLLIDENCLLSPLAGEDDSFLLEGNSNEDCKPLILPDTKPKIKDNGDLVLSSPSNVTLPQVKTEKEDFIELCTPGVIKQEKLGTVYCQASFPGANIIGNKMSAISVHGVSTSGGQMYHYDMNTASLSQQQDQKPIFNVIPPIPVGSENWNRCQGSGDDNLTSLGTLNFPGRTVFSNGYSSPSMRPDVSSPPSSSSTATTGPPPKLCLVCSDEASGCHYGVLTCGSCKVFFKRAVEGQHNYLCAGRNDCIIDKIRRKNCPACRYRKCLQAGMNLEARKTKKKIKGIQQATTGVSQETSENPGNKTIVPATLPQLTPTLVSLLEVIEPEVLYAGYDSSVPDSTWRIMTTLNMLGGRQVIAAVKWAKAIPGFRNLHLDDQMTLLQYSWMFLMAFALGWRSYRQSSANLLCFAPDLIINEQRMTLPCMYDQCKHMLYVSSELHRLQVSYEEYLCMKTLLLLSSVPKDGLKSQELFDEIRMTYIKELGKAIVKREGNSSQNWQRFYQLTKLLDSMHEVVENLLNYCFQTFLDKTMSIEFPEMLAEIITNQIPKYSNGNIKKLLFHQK

For test [4] the target is unchanged. Briefly: qHTS assay for small molecule antagonists of glucocorticoid receptor signaling (AID 588533; active means well fitted inhibition curve with a large enough effect in the signal ratio, with a control signal flat, not every such curve was filed as active; the % refers to the signal ratio; further: on the % scale 0 is the no-effect control and ±100 the full control effect). The procedure, abridged:
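Antagonist-mode qHTS: compound titrations added to GRE-bla HeLa cells, then dexamethasone 2 nM final; 18 h, 37 C. CCF4 FRET fluorescence normalized to dexamethasone and DMSO; IC50 from Hill fit.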

Test [5] can be described thus: qHTS assay for small molecule antagonists of peroxisome proliferator-activated receptor delta signaling (AID 588535; active means well fitted inhibition curve with a large enough effect in the signal ratio, with a control signal flat, not every such curve was filed as active; the % refers to the signal ratio;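 on max response: cells co-treated with a PPAR-delta agonist as stimulator during compound exposure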). The conditions noted are these: HEK293T PPARd-UAS-bla, beta-lactamase FRET ratio, 18 h; 460 nm channel. The procedure, abridged: (§1)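 Beta-lactamase reporter read-out (405 nm excitation, 460/530 nm emission) after CCF4 loading for 2 hrs at RT. HEK293T PPAR-delta-UAS-bla cells, 2% charcoal/dextran FBS, compounds for 18 hrs at 37 C. Hill fit gave IC50 and efficacy.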

For test [6], the target named is Peroxisome proliferator-activated receptor delta (Homo sapiens) (UniProt Q03181). The description is as above. The procedure, abridged: as §1
Sequence of Peroxisome proliferator-activated receptor delta (Homo sapiens) (Q03181 whole entry, looked up): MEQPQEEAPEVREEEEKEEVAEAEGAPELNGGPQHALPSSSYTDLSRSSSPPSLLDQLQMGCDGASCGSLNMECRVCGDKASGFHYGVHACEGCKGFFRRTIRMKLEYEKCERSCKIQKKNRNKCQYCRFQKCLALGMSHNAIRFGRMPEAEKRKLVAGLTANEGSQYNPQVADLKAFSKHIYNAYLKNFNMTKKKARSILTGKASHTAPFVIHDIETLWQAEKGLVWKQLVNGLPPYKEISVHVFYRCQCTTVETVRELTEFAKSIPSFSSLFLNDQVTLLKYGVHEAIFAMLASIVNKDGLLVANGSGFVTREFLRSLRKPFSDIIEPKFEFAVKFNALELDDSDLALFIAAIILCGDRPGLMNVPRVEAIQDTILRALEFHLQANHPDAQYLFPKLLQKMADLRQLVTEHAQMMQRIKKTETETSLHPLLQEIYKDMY
Test [7] addresses Peroxisome proliferator-activated receptor gamma (Homo sapiens) (UniProt P37231). Briefly: qHTS assay for small molecule agonists of peroxisome proliferator-activated receptor gamma signaling (AID 588536; active means well fitted curve in the direction sought with a large enough effect in the signal ratio, with a control signal flat, not every such curve was filed as active; the % refers to the signal ratio). The procedure, abridged: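 Using GeneBLAzer HEK293 cells, response was quantified by CCF4 fluorescence and normalized between basal DMSO (0%) and rosiglitazone 2 uM (100%); curves yielded half-maximal stimulation concentration and efficacy.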

The target is the same in test [8]. Description: qHTS assay for small molecule antagonists of peroxisome proliferator-activated receptor gamma signaling (AID 588537; active means well fitted inhibition curve with a large enough effect in the signal ratio, with a control signal flat, not every such curve was filed as active; the % refers to the signal ratio;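 further: reporter cells co-stimulated with 50 nM rosiglitazone agonist during compound treatment; % of control where 0% means no effect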). Put shortly: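 Read-out: CCF4 fluorescence (ex 405, em 460/530 nm) after 2 h at RT. Cells were HEK293 carrying a UAS-bla reporter and treated 16 h at 37 C with compound plus rosiglitazone (50 nM final). Normalized to rosiglitazone and DMSO.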

For test [9], the target named is Vitamin D3 receptor (Homo sapiens) (UniProt P11473). Description: qHTS assay for small molecule antagonists of vitamin D receptor signaling (AID 588541).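 Further: receptor activated by calcitriol during compound treatment; series mostly up to about 77 µM; on the % scale 0 is the no-effect control and ±100 the full control effect.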 The procedure, abridged: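 VDR-UAS-bla HEK293T cells in 2% charcoal-stripped FBS were stimulated with 1-alpha,25-dihydroxyvitamin D3 (3 nM final) plus compound for 16 h at 37 C. The beta-lactamase CCF4 readout was normalized to 50 nM agonist and DMSO, and Hill fits gave IC50.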
Sequence of Vitamin D3 receptor (Homo sapiens) (P11473 whole entry, looked up): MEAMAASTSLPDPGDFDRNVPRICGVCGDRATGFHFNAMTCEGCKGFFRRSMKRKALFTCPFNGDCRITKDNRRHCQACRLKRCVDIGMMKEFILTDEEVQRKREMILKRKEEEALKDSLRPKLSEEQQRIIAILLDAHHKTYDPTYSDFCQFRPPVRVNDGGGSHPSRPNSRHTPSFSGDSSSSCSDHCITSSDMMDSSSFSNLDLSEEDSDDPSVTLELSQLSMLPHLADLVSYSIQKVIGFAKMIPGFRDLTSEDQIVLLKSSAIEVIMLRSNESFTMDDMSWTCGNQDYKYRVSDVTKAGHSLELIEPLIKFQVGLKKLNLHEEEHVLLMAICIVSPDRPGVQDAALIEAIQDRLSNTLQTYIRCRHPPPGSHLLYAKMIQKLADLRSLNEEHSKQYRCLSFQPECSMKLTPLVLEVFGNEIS

For test [10] the target is unchanged. Briefly: qHTS assay for small molecule agonists of vitamin D receptor signaling (AID 588543). Put shortly:
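Agonist-mode beta-lactamase reporter: HEK293T VDR-UAS-bla cells in charcoal-stripped 2% FBS, compound series 16 h 37 C, CCF4 2 h RT. EC50 from Hill fit, scaled against DMSO and 50 nM calcitriol control.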

The nature of test [11]: qHTS assay for small molecule agonists of retinoid X receptor alpha signaling (AID 588544). The conditions noted are these: HEK293T RXRa-UAS-bla, beta-lactamase reporter, 18 h; 530 nm emission.
Test [12] concerns the target Estrogen receptor (Homo sapiens) (UniProt P03372). Description: qHTS assay for small molecule antagonists of estrogen receptor alpha signaling (AID 588513; active means well fitted curve in the direction sought with a large enough effect in the signal ratio, with a control signal flat, not every such curve was filed as active; the % refers to the signal ratio; further: on the % scale 0 is the no-effect control and ±100 the full control effect). Put shortly: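 Antagonist mode: inhibition of 0.5 nM 17-beta-estradiol-driven beta-lactamase reporter in HEK 293 ER-alpha-UAS-bla cells, 18 h at 37C, CCF4 readout after 2 h at RT. Normalised to estradiol and DMSO; titration fitted to Hill.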

For test [13] the target is unchanged. Briefly: qHTS assay for small molecule agonists of estrogen receptor alpha signaling (AID 588514).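 Further: 0% = vehicle only and 100% = reference agonist; nearly all actives have a fitted effect of over 70% in size.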 Put shortly: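 Read-out: CCF4 fluorescence from a beta-lactamase reporter in ER-alpha-UAS-bla HEK 293 cells after 18 hrs of compound exposure at 37 C. Normalized to 20 nM 17-beta-estradiol (100%) and DMSO (0%).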
In test [14] the target is Androgen receptor (Homo sapiens) (UniProt P10275). Description: qHTS assay for small molecule agonists of androgen receptor signaling (AID 588515; active means well fitted curve in the direction sought with a large enough effect in the signal ratio, with a control signal flat; the % refers to the signal ratio; further: on the % scale 0 is the no-effect control and ±100 the full control effect). The settings on record: AR-UAS-bla HEK293, beta-lactamase ratio, agonist 16 h; stronger effect = higher value. Put shortly: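 Stimulation of an AR-responsive β-lactamase reporter in GripTite HEK293 cells was measured after 16 h compound exposure at 37 °C, via CCF4 fluorescence after 2 h RT. EC50 from Hill fits, normalized to R1881 at 30 nM.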
Sequence of Androgen receptor (Homo sapiens) (P10275 whole entry, looked up): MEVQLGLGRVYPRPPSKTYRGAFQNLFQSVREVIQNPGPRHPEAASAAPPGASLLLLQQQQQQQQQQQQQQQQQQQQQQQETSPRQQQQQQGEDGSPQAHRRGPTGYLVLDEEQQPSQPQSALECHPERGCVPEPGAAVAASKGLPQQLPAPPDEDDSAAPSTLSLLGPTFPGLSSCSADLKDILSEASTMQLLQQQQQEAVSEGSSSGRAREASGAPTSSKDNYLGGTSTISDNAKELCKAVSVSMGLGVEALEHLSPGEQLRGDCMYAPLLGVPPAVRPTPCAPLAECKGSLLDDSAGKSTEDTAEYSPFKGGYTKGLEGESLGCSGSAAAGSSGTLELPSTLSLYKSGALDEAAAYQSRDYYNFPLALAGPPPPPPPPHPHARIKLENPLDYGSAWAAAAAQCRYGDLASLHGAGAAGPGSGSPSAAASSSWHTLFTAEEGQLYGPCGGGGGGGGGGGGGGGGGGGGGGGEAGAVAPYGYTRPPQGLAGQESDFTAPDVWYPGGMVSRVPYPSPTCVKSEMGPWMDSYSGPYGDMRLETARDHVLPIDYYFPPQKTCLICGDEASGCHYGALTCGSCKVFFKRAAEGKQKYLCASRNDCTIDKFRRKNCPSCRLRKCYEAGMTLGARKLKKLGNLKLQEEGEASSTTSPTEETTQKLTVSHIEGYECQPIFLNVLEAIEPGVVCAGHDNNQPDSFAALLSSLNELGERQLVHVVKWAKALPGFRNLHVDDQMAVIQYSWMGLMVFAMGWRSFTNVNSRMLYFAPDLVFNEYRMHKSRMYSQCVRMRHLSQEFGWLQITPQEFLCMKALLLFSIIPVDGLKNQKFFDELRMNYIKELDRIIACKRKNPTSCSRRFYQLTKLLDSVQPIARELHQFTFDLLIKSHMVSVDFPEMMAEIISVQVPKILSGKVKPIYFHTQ

The nature of test [15]: qHTS for Inhibitors of ATXN expression: Validation of Cytotoxic Assay (AID 588349; active means well fitted curve in the direction sought with a large enough effect; an effect the other way counts as inactive or inconclusive; further: potency means the concentration at half of the fitted maximal effect). The procedure, abridged:
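Cytotoxicity counter-screen: HEK293 cells exposed to compound titrations, 72 hr, 37 degrees C. Read-out is intracellular ATP (CellTiter Glo luminescence) as a viability measure.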

Each structure is given as a SMILES string. Values joined by “and” are separate entries in the source; they are usually repeats but may differ in a detail not shown here. Equal entries are not always repeated. Inconclusive results are not listed. A structure can be active in one record and inactive in another. Active and inactive are the calls of the source. Unless noted, the call rests on the fitted dose curve.

Sequence of Estrogen receptor (Homo sapiens) (P03372 whole entry, looked up): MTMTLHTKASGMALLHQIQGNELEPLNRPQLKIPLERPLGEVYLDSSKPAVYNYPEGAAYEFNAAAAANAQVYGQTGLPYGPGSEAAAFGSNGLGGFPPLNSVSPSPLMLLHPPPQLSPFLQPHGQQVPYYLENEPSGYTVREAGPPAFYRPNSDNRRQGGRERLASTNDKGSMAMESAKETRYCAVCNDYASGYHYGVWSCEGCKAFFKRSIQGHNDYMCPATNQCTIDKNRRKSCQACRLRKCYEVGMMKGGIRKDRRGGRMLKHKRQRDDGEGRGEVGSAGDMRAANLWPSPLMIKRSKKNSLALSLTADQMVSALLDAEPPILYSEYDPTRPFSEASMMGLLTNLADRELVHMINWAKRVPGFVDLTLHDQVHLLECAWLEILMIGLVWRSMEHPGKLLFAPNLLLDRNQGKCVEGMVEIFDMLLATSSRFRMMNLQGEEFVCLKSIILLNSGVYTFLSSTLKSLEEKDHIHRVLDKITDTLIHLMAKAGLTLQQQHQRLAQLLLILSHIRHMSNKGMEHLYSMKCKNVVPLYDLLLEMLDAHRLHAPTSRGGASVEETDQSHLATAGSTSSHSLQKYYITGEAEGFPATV
Sequence of Ubiquitin carboxyl-terminal hydrolase 1 (Homo sapiens) (O94782 whole entry, looked up): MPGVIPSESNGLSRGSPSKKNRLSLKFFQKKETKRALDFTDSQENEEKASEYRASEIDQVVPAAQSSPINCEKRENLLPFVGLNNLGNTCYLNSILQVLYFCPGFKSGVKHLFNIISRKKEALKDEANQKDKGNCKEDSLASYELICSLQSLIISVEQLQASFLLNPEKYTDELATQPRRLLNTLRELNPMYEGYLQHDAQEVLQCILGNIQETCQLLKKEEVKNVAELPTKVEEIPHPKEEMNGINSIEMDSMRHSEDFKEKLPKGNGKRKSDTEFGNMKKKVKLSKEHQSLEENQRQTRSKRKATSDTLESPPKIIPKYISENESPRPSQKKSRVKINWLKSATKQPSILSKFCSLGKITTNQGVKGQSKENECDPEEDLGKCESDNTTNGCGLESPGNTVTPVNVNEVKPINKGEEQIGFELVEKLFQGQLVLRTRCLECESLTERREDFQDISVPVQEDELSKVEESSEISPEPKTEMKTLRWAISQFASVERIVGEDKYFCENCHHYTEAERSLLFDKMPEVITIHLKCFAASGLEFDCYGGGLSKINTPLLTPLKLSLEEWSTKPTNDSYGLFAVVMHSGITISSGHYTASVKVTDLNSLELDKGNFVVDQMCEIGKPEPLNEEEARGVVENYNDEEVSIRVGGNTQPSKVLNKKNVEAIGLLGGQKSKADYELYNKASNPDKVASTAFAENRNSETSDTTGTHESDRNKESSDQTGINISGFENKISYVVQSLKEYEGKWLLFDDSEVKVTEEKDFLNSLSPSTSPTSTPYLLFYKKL
Sequence of Peroxisome proliferator-activated receptor gamma (Homo sapiens) (P37231 whole entry, looked up): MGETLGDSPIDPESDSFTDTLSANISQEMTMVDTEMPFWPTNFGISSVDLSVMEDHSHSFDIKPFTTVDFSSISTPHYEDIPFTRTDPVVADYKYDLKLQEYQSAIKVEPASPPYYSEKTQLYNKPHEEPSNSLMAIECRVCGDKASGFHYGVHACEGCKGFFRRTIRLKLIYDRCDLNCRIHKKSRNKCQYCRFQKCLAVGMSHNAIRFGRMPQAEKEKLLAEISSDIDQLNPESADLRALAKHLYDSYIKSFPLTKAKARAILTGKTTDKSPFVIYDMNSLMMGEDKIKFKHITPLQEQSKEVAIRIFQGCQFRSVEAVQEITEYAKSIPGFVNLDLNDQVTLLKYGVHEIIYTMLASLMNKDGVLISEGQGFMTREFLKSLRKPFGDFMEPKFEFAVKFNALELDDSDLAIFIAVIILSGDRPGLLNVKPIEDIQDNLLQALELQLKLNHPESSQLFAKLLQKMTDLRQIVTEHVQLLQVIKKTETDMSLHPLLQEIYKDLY

For the compound `O=C(OCc1ccccc1)c1ccccc1`, the Potency result in [1], in test [4], in test [6] and in test [8] was “inactive” throughout. The call in test [2], in test [7], in [9] and in [10] was inactive. Also, the activation in test [3] is -9.71% (inactive). Also, the max response was 18.5% in [5] and 2.86% in test [11].
Take `O=C(CCN1CCN(CCO)CC1)N1c2ccccc2Sc2ccc(C(F)(F)F)cc21`: the Potency result in [1] was “inactive”.
Still for that read-out and setting: the entry for `C[S+](CC[C@H](N)C(=O)O)C[C@H]1O[C@@H](n2cnc3c(N)ncnc32)[C@H](O)[C@@H]1O` (some centres undefined) is “inactive”; for `CC(C(=O)O)c1ccc2c(c1)[nH]c1ccc(Cl)cc12` (centres undefined) it is “inactive”.
For the compound `O=C1CN(/N=C/c2ccc([N+](=O)[O-])o2)C(=O)N1`, the Potency entry in test [1] was “inactive and 50.1 µM (active)”. Further, the outcome in test [12], in test [9] and in test [10] was inactive. Further, the activation in [3] was 2.61% (inactive). The Potency result in test [4] is “inactive”.
In the case of `Nc1ccc([N+](=O)[O-])cc1O`, the call in test [12], in test [9] and in [10] was inactive. In addition, the Potency result in [13] and in test [6] was “inactive” throughout. Further, the activation in test [3] is -6.1% (inactive) and -0.626% (inactive). For the same compound, the max response in [5] was 4.75% and -17.9%; in test [11], 5.77%.
In the case of `COc1cc(CNC(=O)CCCC/C=C/C(C)C)ccc1O`, the outcome in test [12], in [2], in [9] and in test [10] was inactive. The Potency entry in test [13], in [4], in [6] and in [8] was “inactive” in each case. Besides, the activation in test [3] was -1.19% (inactive) and -3.69% (inactive). For the same compound, the max response in test [5] is 7.93% and 37.4%; in test [11], 3.03% and 16.9%.
`Cc1ccc(C(=O)c2ccc(CC(=O)O)n2C)cc1`: in test [1], the Potency entry is “inactive”.
In the case of `Nc1nc2ccc([N+](=O)[O-])cc2s1`, the activation in [14] was -6.41% (inactive). The max response in test [5] was 42.6%. Besides, in test [6], the Potency result is “inactive”. For the same compound, the compound was called inactive in [7], in test [9] and in test [10].
In the case of `Nc1ccc(C(=O)O)c(O)c1`, the Potency result in test [1] is “inactive”.
As to `O=C(O)c1cc(O)c(O)c(O)c1`, the Potency result in test [1], in test [6] and in [8] was “inactive” throughout. Further, the outcome in [12], in test [7], in test [9] and in test [10] was inactive. The activation in test [3] was 2.04% (inactive). The max response was determined as 19.5% in test [5] and 4.26% in [11].
`CN1[C@@H]2CC[C@H]1CC(OC(c1ccccc1)c1ccccc1)C2` (some centres undefined): the Potency result in test [1] was “inactive”.
Consider `N.N.N.N.N.N.N.N.N.N.N.N.N.N.O.O.[Ru+4].[Ru+5].[Ru+5]`, for which the Potency in [15] is 28.2 µM (active).
Consider `COc1cc(/C=C/C(=O)CC(=O)/C=C/c2ccc(O)c(OC)c2)ccc1O`, for which, in test [1], the Potency is 12.6 µM (active). Further, in test [12], the result was inactive. In addition, in test [3], the activation was -12.9% (inactive).
For `O=C(O)/C=C\C(=O)O`, the activation in test [3] is -2.26% (inactive). The Potency result in [4] and in [6] was “inactive” each time. Moreover, the max response in test [5] was -10.6%; in test [11], -5.8%. Moreover, the result in test [9] and in test [10] was inactive.

These data come from PubChem BioAssay (NCATS).
